Measured values from the supplement of paper PMC6555819.

Experiments:
Experiment in all cases: PBM binding z-score (relative to random genomic background probes); higher = stronger binding; sequences stand for … in GC…GCGATTGACAGCGTAGAATGAAGG
[1] = tested on: FXR:RXRa (NR concentration 270 nM, RXRa partner concentration 90 nM)
In short: (§1)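 On custom Agilent 4×180K arrays, double-stranded probes with 34-nt variable regions carried direct-repeat seeds, single-nucleotide variants, half-site ablations or random human genomic background. Ligand-free nuclear receptor dimers were applied for 1 h, and binding was read with antibodies against each partner (one per run). Binding z-scores come from regression-normalized fluorescence, with the random background probes as reference.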

[2] = tested on: LXRa:RXRa (NR concentration 270 nM, RXRa partner concentration 90 nM)
In short: as §1

[3] = tested on: LXRa homodimer (NR concentration 270 nM)
In short: as §1

[4] = tested on: LXRb:RXRa (NR concentration 270 nM, RXRa partner concentration 90 nM)
In short: as §1

[5] = tested on: LXRb homodimer (NR concentration 270 nM)
In short: as §1

[6] = tested on: PPARa:RXRa (NR concentration 270 nM, RXRa partner concentration 90 nM)
In short: as §1

[7] = tested on: PPARg:RXRa (NR concentration 180 nM, RXRa partner concentration 90 nM)
In short: as §1

[8] = tested on: PPARg:RXRa 270nM:90nM, anti-RXR (NR concentration 270 nM, RXRa partner concentration 90 nM)
In short: as §1

[9] = tested on: PPARg:RXRa 30nM:10nM, anti-RXR (NR concentration 30 nM, RXRa partner concentration 10 nM)
In short: as §1

[10] = tested on: PPARg:RXRa 90nM:30nM, anti-RXR (NR concentration 90 nM, RXRa partner concentration 30 nM)
In short: as §1

Row | Sequence | PBM binding z-score [1] | PBM binding z-score [2] | PBM binding z-score [3] | PBM binding z-score [4] | PBM binding z-score [5] | PBM binding z-score [6] | PBM binding z-score [7] | PBM binding z-score [8] | PBM binding z-score [9] | PBM binding z-score [10]
1 | CGTCCAAGGTCAGAGAGGCCAGTGAATGCCGAGT | 4.34 | 2.95 | 0.144 | 2.18 | -0.662 | 3.93 | 2.04 | 2.45 | -0.0839 | 1.33
2 | CAAACTAGGTCAAGGTCAAAGCCGGTTTGTGCCA | 6.25 | 5.33 | 3.23 | 4.36 | 1.05 | 6.15 | 9.26 | 8.02 | 6.18 | 7.95
3 | TCATATAGGTAATACAGTTGAAAGTCGGCATCTA | 1.56 | 1.24 | 0.63 | 1.2 | 0.422 | 1.56 | 1.32 | 2.56 | 4.01 | 3.39
4 | TCGAGTAGGTTAGGCGGGGCATTCAGCCAACATA | 0.223 | 0.211 | -0.616 | 0.946 | 0.912 | 0.687 | -0.0188 | 0.886 | 0.825 | 0.705
5 | TCATATAGGTTATACAGGTGAAAGTCGGCATCTA | 1.71 | 2.32 | 0.882 | 1.82 | 0.833 | 2.99 | 2.56 | 3.17 | 3.94 | 3.58
6 | AGAACGAGGGCACGCTGTGTTGATAGCAGAGTAG | 0.77 | 0.377 | -0.602 | 0.159 | -1.07 | 1.92 | 2.14 | 1.81 | 0.262 | 1.12
7 | AGTCAAAGTTCAGGACGAGGTAACGTATAGCACG | 4.44 | 4.03 | 1.43 | 1.92 | 0.317 | 3.43 | 4.7 | 5.09 | 2.17 | 4.27
8 | CCTGCTAGGTCATGGTCTGCTAATCTACAGTATG | 3.19 | 2.35 | 0.138 | 1.97 | -0.218 | 3.4 | 2.18 | 3.48 | 1.08 | 2.49
9 | CCTGCTAGGTCAATTGTCAGCTAAAGCAGCTCGC | 2.8 | 2 | 0.111 | 1.6 | 0.259 | 2.77 | 1.83 | 2.46 | -0.128 | 1.54
10 | CCAGACAGGTGAGAATGTAACTCAGCCTCGATTA | -0.153 | -0.116 | -0.13 | -0.00314 | -0.187 | 0.0169 | 0.376 | -0.212 | -0.0571 | -0.437
11 | CCTTACGAGTCACTCCAGGTTATAGCATCGGAGT | 1.35 | 4.98 | 1.69 | 1.55 | 0.939 | 0.751 | 0.539 | 0.0713 | -0.0643 | -0.0945
12 | ATCGAAAGGTCGTGAGATGAGTATACAGAAAGGC | 4.78 | 3.98 | 0.0145 | 3 | 0.525 | 5.17 | 3.63 | 3.8 | 1.53 | 2.49
13 | ATATGTAGGTTATCGGGTCAGTCAGTTTGCGCAT | 2.15 | 2.12 | 0.91 | 1.91 | 1.49 | 4.28 | 6.83 | 5.81 | 3.11 | 5
14 | CGTCAAATTTCAACTAAGGTAACGTAAAGCACGC | 1.08 | 0.429 | 0.483 | 0.87 | 0.711 | 0.628 | 0.633 | 0.149 | 0.303 | 0.502
15 | GCGATTAGTTGAAAGGGCAACCGAATGATTCTCG | 0.286 | 0.514 | -0.112 | 0.595 | -0.521 | 1.88 | 1.74 | 3.51 | 1.24 | 2.72
16 | CCTTCTGGGCCAAGGTCATTGATCAGTCAAAGCA | 2.83 | 2.99 | 0.639 | 2.84 | -0.27 | 3.75 | 3.12 | 4.15 | 1.37 | 3.57
17 | ATCGAAAGGTCGACGAGGTGGGTATACACCGTTT | 3.58 | 3.27 | 0.14 | 2.55 | 0.209 | 4.1 | 2.2 | 2.89 | 0.706 | 1.6
18 | ATATGTAGGTTATCAGGTCATTCAGTTTGCGCAT | 3.19 | 3.57 | 4.4 | 2.93 | 1.68 | 4.62 | 7.23 | 5.99 | 4.05 | 5.54
19 | AGTCAAAGTTCAGGACGAGGAAACGTAAAGCACG | 3.83 | 3.6 | 0.784 | 1.92 | 0.307 | 3.21 | 5.02 | 5.02 | 2.33 | 4.27
20 | GCTAGCAGGCCATTTAGGTCACTCAATGACGGGC | 0.265 | -0.00867 | -0.241 | -0.158 | -1.25 | 1.67 | 0.871 | 0.498 | -0.134 | 0.454
21 | AGTCAAAGTTAATCTAGGTAACGTAAGATATGCT | 0.59 | 0.213 | -0.267 | -0.245 | -0.44 | 1.29 | 1.78 | 1.41 | 0.619 | 0.829
22 | TAGCCTAGGTCATGGGCCAGGATACCACGCGAAC | 4.32 | 3.44 | 0.422 | 2.16 | -0.43 | 4.16 | 3.93 | 3.93 | 1.12 | 2.85

Row | Sequence | PBM binding z-score [1] | PBM binding z-score [2] | PBM binding z-score [3] | PBM binding z-score [4] | PBM binding z-score [5] | PBM binding z-score [6] | PBM binding z-score [7] | PBM binding z-score [8] | PBM binding z-score [9] | PBM binding z-score [10]
23 | ACTAGCAGGGCAAGTTTGGGTCACTCAAACAAAG | 1.11 | 0.854 | -0.346 | 1.07 | -0.746 | 1.85 | 0.29 | 0.531 | -0.392 | 0.0112
24 | TTTTGTAGATCAAAGGTTAAGAAAGCCGAAGCCT | 1.35 | 2.03 | 0.327 | 2.09 | 0.386 | 5.08 | 9.51 | 8.59 | 8.23 | 9.36
25 | GTTCCAAGGTGAATAGGTCGTTGATGAGTAGGCG | 1.29 | 0.977 | -0.00758 | 0.642 | 0.0158 | 2.24 | 1.16 | 1.94 | 0.65 | 1.07
26 | TAGCCTAGGTCATGCGCGCCAGTATAGTGTCGGC | 4.7 | 3.47 | 0.451 | 2.36 | 0.289 | 3.98 | 2.68 | 2.89 | 0.197 | 1.79
27 | CAAGCTAGGTCAAGGTCAAAGTCGGTTTGTGCCA | 6.4 | 5.71 | 4.42 | 4.74 | 1.37 | 5.36 | 5.58 | 5.39 | 2.37 | 4.73
28 | ATCTCTAGGTAAAGATAGTTTAGTGAATGCAAAT | 0.535 | 0.896 | 0.494 | 0.361 | 0.415 | 0.104 | 0.777 | 0.218 | 0.448 | 0.329
29 | TCTTGTAGATCAACAGGATGTTAAGAAAGATCGA | 0.365 | 0.173 | -0.3 | 0.12 | -0.659 | 0.612 | 0.227 | 1.3 | 2.66 | 1.97
30 | CAAACTGGGTCAAAGGTCAAAGTCGAGCCAACCA | 7.83 | 7.07 | 4.88 | 6.89 | 2.4 | 7.41 | 14.1 | 11.2 | 13.5 | 13
31 | CCGACTGGGGCAGAAAGGTAACCATACCATCCGG | -0.151 | -0.447 | -0.528 | -0.363 | -1.18 | 0.647 | 1.05 | 1.25 | -0.0627 | 0.913
32 | TTACCAAGGTGAGATGAGGTCGTTGATCCAACTC | 1.78 | 1.68 | -0.0824 | 1.1 | -0.44 | 2.03 | 0.772 | 1.32 | 0.775 | 1.01
33 | GCTATTTGTTGAAAGGGCAACCGAATGATTCTCG | 0.484 | 0.768 | 0.386 | 0.834 | 0.261 | 1.37 | 0.764 | 1.88 | 0.957 | 1.46
34 | GTACCAAGGTGAATAGGTCGGTGATGAGTAGGCG | 0.606 | 0.247 | -0.139 | 0.125 | -0.619 | 1.64 | 1.24 | 1.29 | 0.291 | 0.711
35 | GCGACTGGGGCAAAGCAGGGTACCATAAGGTTGG | -0.153 | -0.295 | -0.964 | -0.249 | -1.01 | 0.981 | 0.93 | 0.904 | -0.207 | 0.227
36 | CCTACTGGGGCAGAAAGGTTACCATACCATCCGG | 0.253 | 0.567 | 0.201 | 0.837 | -0.839 | 2.14 | 2.05 | 2.74 | 0.989 | 2.22
37 | CCAGACAGGTGATAGGTAACTCAGTCTGGTACGC | -0.225 | -0.0796 | -0.151 | -0.0572 | -0.589 | 0.765 | 1.82 | 2.56 | 0.858 | 1.92
38 | CGTCCAAGGTCAGTAGGTCAGTGAAAGCGACGTG | 4.68 | 3.18 | 0.336 | 2.78 | 0.0496 | 5.1 | 6.2 | 6 | 2.74 | 4.9
39 | GGCACGAGGGCAAGTTGATAGCAGAGTTTGATGG | 0.802 | 0.399 | -0.191 | 0.444 | -0.697 | 1.23 | 0.838 | 0.927 | -0.291 | 0.52
40 | GCTAGTTGGTCAGTAAAAGGTCACCCACCGGTCG | 3.38 | 4.1 | 4.23 | 3.6 | 0.649 | 4.11 | 2.48 | 4.29 | 2.04 | 3.67
41 | CCGACTGGGGCAAAGATTACCATACTCAGTACGA | -0.494 | -0.583 | -0.45 | -0.138 | -1.19 | 1.89 | 4.52 | 5.48 | 3.98 | 6.06
42 | TCTTGGAGATCAAAGGTTAAGAAAGCCGAAGCCT | 2.17 | 2.17 | -0.196 | 2.2 | -0.93 | 4.34 | 5.56 | 6.62 | 5.5 | 7
43 | CAAACTAGGTCACAGAGATCAAAGTCCGTGCGTA | 4.32 | 3.26 | 0.659 | 2.41 | 0.38 | 5.25 | 8.83 | 7.25 | 5.12 | 7.3
44 | CCGACTGGGGCAAGGTTACCAGAACGCACAGCCA | 0.168 | 0.506 | -0.288 | 0.501 | -1.15 | 1.97 | 2.79 | 3.43 | 0.792 | 2.68
